Experimental data from ChEMBL document CHEMBL5308504, “Tm Shift (DSF) assay results for EUbOPEN Chemogenomics Library” (2023).

How the values were obtained:
Settings in all cases: Compound concentration 20.0 uM, Protein concentration 2.0 uM, Result type QC Liability
[1] = target: Tyrosine-protein kinase ABL1 (Homo sapiens) (UniProt P00519)
[2] = target: Cyclin-dependent kinase 2 (Homo sapiens) (UniProt P24941)
[3] = target: Casein kinase I isoform delta (Homo sapiens) (UniProt P48730)
[4] = target: Glycogen synthase kinase-3 beta (Homo sapiens) (UniProt P49841)
[5] = target: Mitogen-activated protein kinase 1 (Homo sapiens) (UniProt P28482)
[6] = target: T1, Aurora kinase A (Homo sapiens) (UniProt O14965)
T1 sequence (whole entry): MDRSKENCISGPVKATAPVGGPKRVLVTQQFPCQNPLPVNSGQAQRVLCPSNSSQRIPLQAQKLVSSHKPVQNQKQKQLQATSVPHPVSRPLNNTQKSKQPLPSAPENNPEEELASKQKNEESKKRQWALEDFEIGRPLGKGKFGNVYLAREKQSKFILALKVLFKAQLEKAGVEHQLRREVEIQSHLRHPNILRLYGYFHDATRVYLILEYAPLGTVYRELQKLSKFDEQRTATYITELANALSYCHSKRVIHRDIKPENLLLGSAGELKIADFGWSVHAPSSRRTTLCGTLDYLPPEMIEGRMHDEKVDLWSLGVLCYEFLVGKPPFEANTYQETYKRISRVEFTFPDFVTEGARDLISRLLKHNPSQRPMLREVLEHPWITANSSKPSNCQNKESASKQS

[7] = target: T2, Transcription intermediary factor 1-alpha (Homo sapiens) (UniProt O15164)
T2 sequence (whole entry): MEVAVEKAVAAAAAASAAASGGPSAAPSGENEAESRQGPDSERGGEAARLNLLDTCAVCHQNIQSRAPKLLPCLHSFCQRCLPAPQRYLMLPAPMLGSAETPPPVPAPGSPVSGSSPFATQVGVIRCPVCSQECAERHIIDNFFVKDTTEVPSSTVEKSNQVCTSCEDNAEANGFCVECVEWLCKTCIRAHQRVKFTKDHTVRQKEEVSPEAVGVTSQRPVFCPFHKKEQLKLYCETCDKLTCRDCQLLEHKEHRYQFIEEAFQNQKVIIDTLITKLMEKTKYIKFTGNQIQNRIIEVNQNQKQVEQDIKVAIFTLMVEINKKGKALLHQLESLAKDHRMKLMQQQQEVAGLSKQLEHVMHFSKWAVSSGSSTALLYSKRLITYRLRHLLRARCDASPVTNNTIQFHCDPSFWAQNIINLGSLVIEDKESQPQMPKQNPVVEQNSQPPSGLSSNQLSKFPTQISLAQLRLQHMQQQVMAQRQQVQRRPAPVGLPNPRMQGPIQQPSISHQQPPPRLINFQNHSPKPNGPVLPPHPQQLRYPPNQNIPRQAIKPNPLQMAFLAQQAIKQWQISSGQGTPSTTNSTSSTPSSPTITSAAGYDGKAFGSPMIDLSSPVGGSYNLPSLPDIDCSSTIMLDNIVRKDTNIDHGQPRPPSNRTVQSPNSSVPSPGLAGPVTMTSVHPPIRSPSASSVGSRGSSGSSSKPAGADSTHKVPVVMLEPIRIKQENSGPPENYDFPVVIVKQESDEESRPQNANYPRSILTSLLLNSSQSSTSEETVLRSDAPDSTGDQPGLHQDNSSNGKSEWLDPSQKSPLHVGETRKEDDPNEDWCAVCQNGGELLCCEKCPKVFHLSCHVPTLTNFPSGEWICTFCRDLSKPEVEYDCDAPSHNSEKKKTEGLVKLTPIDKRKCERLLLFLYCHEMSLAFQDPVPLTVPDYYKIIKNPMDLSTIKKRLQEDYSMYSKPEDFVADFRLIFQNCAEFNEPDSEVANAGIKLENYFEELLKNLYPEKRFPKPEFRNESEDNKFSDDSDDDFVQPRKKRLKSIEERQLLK

Chain of Mitogen-activated protein kinase 1 (Homo sapiens) (P28482 whole entry): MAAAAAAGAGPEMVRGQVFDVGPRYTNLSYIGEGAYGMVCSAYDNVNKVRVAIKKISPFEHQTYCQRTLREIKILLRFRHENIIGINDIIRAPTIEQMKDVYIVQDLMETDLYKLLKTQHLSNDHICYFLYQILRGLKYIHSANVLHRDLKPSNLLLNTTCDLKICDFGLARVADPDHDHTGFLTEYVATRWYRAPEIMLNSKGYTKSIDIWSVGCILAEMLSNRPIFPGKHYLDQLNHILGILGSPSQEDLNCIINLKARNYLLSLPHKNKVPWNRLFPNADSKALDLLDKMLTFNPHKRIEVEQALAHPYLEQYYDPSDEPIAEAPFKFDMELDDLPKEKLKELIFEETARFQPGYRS
Chain of Glycogen synthase kinase-3 beta (Homo sapiens) (P49841 whole entry, looked up): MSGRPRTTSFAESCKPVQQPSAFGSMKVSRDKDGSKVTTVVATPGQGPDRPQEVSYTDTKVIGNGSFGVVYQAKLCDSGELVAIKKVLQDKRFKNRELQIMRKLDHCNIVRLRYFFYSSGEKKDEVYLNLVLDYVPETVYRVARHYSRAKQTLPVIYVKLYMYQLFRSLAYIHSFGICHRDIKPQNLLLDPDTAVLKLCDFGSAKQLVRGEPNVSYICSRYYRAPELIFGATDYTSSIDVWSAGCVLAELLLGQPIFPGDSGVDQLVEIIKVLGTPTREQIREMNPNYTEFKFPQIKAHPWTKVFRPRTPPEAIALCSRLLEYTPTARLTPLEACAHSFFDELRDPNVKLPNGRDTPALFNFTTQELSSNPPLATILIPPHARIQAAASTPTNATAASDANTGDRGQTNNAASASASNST
Chain of Tyrosine-protein kinase ABL1 (Homo sapiens) (P00519 whole entry): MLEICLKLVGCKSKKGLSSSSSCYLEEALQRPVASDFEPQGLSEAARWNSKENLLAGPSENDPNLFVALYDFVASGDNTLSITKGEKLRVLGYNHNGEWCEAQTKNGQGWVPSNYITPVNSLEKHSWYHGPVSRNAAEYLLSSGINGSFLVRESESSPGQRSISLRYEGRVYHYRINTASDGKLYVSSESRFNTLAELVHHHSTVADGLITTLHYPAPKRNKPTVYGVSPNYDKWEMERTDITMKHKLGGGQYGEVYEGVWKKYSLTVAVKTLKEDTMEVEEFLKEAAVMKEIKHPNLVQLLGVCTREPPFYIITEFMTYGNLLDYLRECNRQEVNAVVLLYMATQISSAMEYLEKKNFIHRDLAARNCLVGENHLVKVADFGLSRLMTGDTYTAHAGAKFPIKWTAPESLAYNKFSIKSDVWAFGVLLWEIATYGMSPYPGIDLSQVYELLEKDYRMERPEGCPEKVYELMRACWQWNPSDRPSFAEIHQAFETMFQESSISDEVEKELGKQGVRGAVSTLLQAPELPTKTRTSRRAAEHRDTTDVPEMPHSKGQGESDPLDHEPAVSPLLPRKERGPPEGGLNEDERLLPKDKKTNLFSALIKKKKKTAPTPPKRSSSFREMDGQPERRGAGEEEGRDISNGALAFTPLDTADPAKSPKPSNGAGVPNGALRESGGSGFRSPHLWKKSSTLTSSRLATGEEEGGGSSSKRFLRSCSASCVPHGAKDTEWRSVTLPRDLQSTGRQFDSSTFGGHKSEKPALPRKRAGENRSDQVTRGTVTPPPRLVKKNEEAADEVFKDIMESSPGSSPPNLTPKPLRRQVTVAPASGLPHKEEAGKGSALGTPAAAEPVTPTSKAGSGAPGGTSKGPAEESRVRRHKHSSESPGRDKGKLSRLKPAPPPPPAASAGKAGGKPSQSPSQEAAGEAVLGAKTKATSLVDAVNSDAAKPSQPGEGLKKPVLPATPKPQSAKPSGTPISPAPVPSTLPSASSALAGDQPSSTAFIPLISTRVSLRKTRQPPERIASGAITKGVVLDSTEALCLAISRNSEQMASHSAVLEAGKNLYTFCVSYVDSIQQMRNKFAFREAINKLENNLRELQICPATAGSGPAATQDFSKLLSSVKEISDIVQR
Chain of Casein kinase I isoform delta (Homo sapiens) (P48730 whole entry, looked up, canonical isoform): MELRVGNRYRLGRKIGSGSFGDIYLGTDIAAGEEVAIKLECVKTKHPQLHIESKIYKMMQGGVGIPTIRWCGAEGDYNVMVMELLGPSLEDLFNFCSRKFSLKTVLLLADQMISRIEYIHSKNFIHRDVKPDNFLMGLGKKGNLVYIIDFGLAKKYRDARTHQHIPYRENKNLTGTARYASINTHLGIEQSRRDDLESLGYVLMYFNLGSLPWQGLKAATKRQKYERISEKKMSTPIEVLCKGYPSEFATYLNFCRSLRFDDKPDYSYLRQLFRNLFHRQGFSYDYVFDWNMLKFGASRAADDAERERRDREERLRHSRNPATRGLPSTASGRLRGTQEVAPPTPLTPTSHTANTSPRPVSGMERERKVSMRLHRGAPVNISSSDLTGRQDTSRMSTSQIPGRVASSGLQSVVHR

| Structure (SMILES) | ΔTm [1] [°C] | ΔTm [2] [°C] | ΔTm [3] [°C] | ΔTm [4] [°C] | ΔTm [5] [°C] | ΔTm [6] [°C] | ΔTm [7] [°C] |
| --- | --- | --- | --- | --- | --- | --- | --- |
| CCCn1cc(-c2cc(C3C(=O)N(CC)c4ccc(C(F)(F)F)cc4N(c4ccccc4)C3=O)cc(OC)c2O)cn1 (centres undefined) | -0.36 | 1.16 | 0.47 | -1.32 | -7.84 | 0.54 | 0.28 |
| C=CC(=O)N1CCC[C@@H](n2nc(-c3ccc(Oc4ccccc4)cc3)c3c(N)ncnc32)C1 | 2.63 | 0.83 | 0.7 | -1.96 | -6.31 | 6.21 | -4.01 |
| C[C@H](CCC(=O)O)[C@H]1CC[C@H]2[C@@H]3[C@@H](O)C[C@@H]4C[C@H](O)CC[C@]4(C)[C@H]3CC[C@]12C | 0.07 | 0.52 | 0.77 | -0.56 | 0.29 | -1.74 | -2.12 |
| CO[C@H](C)CN1CC[C@]2(C)c3cccc(O)c3C[C@H]1C2(C)C | 0.1 | 0.52 | 0.27 | -0.29 | -0.17 | -0.21 | 0.19 |
| Cc1nnc2n1-c1sc3c(c1C(c1ccccc1Cl)=NC2)C[C@@H](C(=O)N1CCOCC1)C3 | 0.78 | 0.74 | 0.17 | 0.5 | 0.3 | 0.11 | -0.75 |
| C[C@@H](CO)CCC[C@@H](C)[C@H]1CC[C@H]2[C@@H]3CC=C4C[C@@H](O)CC[C@]4(C)[C@H]3CC[C@]12C | 0.11 | 0.17 | 0.59 | -0.96 | 0.35 | -1.67 | -3 |
| C[C@@H](CN1CC[C@@]2(C)c3cccc(O)c3C[C@@H]1C2(C)C)OCc1ccccc1 | -0.13 | 0.59 | 0.25 | -1.13 | 0.48 | 0.13 | 0.17 |
| Cc1cc(Cl)ccc1S(=O)(=O)NC[C@H]1C2CCC(CC2)[C@@H]1/C=C\CCCC(=O)O | -0.05 | -0.53 | -0.27 | -1.54 | 0.13 | -0.34 | -0.51 |
| CC[C@H]1[C@@H](O)[C@@H]2[C@H](CC[C@]3(C)[C@@H]([C@H](C)CCC(=O)O)CC[C@@H]23)[C@@]2(C)CC[C@@H](O)C[C@@H]12 | -0.12 | -0.27 | 0.56 | -0.92 | -0.09 | -1.71 | -1.62 |
| C=C[C@@]12CCc3cc(O)ccc3[C@H]1CC[C@@]1(C)[C@H]2CC[C@@H]1O | 0.27 | 0.21 | 0.08 | 1.27 | 0.21 | 0 | -0.42 |
| CCN(CC)CCO[C@H]1CC[C@@]2(C)C(=CC[C@@H]3[C@@H]2CC[C@]2(C)C(=O)CC[C@@H]32)C1 | 0.26 | 0.63 | -0.08 | -0.11 | 0.35 | -0.37 | -0.77 |
| CCN1C(=O)C(c2cccc(C(=O)O)c2)C(=O)N(c2ccccc2)c2cc(C(F)(F)F)ccc21 (centres undefined) | -0.5 | -0.13 | 0.29 | -1.43 | 0.17 | -0.25 | 0.23 |
| C[C@@H]1CC[C@@]2(OC1)O[C@H]1[C@@H](O)[C@H]3[C@@H]4CC[C@H]5C[C@@H](O[C@@H]6O[C@H](CO)[C@H](O[C@@H]7O[C@H](CO)C(O)[C@H](O[C@@H]8OC[C@@H](O)[C@H](O)[C@H]8O)[C@H]7O[C@@H]7O[C@H](CO)[C@H](O)[C@H](O[C@@H]8O[C@H](CO)[C@@H](O)[C@H](O)[C@H]8O)[C@H]7O)[C@H](O)[C@H]6O)[C@H](O)C[C@]5(C)[C@H]4CC[C@]3(C)[C@H]1[C@@H]2C (some centres undefined) | 0.2 | 0.55 | 0.07 | -0.93 | 0.27 | -0.73 | -3.45 |
| O=C1CCC(N2Cc3cc(CNC(=O)C(F)(F)c4ccc(Cl)cc4)ccc3C2=O)C(=O)N1 (centres undefined) | 0.53 | 0.76 | 0.06 | 0.18 | 0.34 | -0.46 | -0.96 |
| C[C@]12CC[C@@H]3c4ccc(C(N)=O)cc4CC[C@H]3[C@@H]1CC=C2c1cncc(F)c1 | 0.15 | -0.32 | -4.77 | 0 | 0.35 | 2.37 | 0.2 |
| CNC(=O)c1cc(C(=O)NC2CC2)cn(Cc2ccccc2)c1=O | 0.07 | 0.96 | -0.04 | -0.41 | 0.38 | -0.78 | -0.29 |
| CN1CCN(C(=O)Cc2ccc(N/C(=C3\C(=O)Nc4cc(Cl)ccc43)c3ccccc3)cc2)CC1 | 8.52 | 1.7 | 1.29 | 6.21 | -0.19 | 1.19 | -2.36 |
| COc1ccc(-n2nc(C(F)(F)F)cc2-c2ccc(Cl)cc2)cc1 | 0.2 | 1.23 | 0.03 | -0.24 | 0.69 | -0.08 | -0.34 |
| Clc1ccccc1C(c1ccccc1)(c1ccccc1)n1cccn1 | 0.43 | 0.09 | -0.01 | -0.43 | 0.22 | -0.47 | -0.54 |
| COc1nc2ccc([C@@](O)(c3ccc(Cl)cc3)c3cncn3C)cc2c(Cl)c1Cc1ccc(-n2cccn2)cc1 | -0.22 | -0.1 | -0.84 | -1.9 | -0.39 | -0.59 | -0.54 |

| Structure (SMILES) | ΔTm [1] [°C] | ΔTm [2] [°C] | ΔTm [3] [°C] | ΔTm [4] [°C] | ΔTm [5] [°C] | ΔTm [6] [°C] | ΔTm [7] [°C] |
| --- | --- | --- | --- | --- | --- | --- | --- |
| N[C@H](C(=O)O)[C@@H]1CC(Cl)=NO1 | -0.08 | 0.85 | 0.22 | 0.23 | 0.14 | -0.37 | -0.82 |
| C=CC(=O)Nc1cc(-c2nn(C3CCC(N4CCN(C(C)=O)CC4)CC3)c3ncnc(N)c23)ccc1Oc1ccccc1 (centres undefined) | 0.84 | 0.18 | 0.89 | -1.12 | 0.34 | 4.07 | -1.68 |
| Cc1nnc2n1-c1sc3c(c1C(c1ccccc1Cl)=NC2)C[C@H](C(=O)N1CCOCC1)C3 | 0.62 | 0.85 | 0.25 | 0.26 | 0.42 | -0.08 | -0.99 |
| COP(=O)(CCC(N)C(=O)O)Oc1cccc(CC(=O)O)c1 (centres undefined) | -0.06 | 0.07 | 0.36 | -0.02 | 0.13 | -0.17 | 0.32 |
| CNc1nc(-c2cc(C(=O)N3CCN(Cc4ccc(Cl)cc4)CC3)c(Cl)cn2)cs1 | -0.06 | 0.89 | 0.17 | 0.59 | 0.23 | -0.18 | 0.39 |
| Cc1nnc2n1-c1sc3c(c1C(c1ccccc1Cl)=NC2)CC(C(=O)N1CCOCC1)C3 (centres undefined) | 0.38 | 1.08 | 0.02 | -0.24 | 0.25 | 0.1 | 0.23 |
| CS(=O)(=O)c1ccc(-c2cnc(N)c(C(=O)Nc3ccccc3)n2)cc1 | 0.67 | 0.23 | -0.19 | 3.54 | 0.38 | 0.45 | -1.74 |
| C=CC(=O)Nc1ccc2[nH]c(=O)n(C3CCN(Cc4ccc(-c5ccc6c(c5)NC(=O)CO6)cc4)CC3)c2c1 | 0.74 | -0.1 | 0.68 | 3.14 | 0.64 | 1.01 | -2.17 |
| CN(C(=O)CCOCCOCCOCCOCCNc1cccc2c1C(=O)N(C1CCC(=O)NC1=O)C2=O)[C@H]1CC[C@@]2(C)[C@@H](CC[C@@H]3[C@@H]2CC[C@]2(C)[C@@H](c4ccc5ccncc5c4)CC[C@@H]32)C1 (some centres undefined) | 1.62 | 0.45 | -6.92 | 2.49 | -1.53 | -1.77 | 0 |
| CO[C@@H](C)CN1CC[C@]2(C)c3cc(O)ccc3C[C@H]1C2(C)C | 0.73 | 0.61 | 0.53 | -0.14 | 0.27 | -0.25 | 0.53 |
| C[C@H](CCC(=O)O)[C@H]1CC[C@H]2[C@@H]3CC[C@@H]4C[C@H](O)CC[C@]4(C)[C@H]3CC[C@]12C | -0.82 | -1.65 | -3.52 | -3.06 | -0.88 | -4.37 | -5.96 |
| CO[C@H](C)CN1CC[C@@]2(C)c3ccc(O)cc3C[C@@H]1C2(C)C | 0.21 | -0.28 | 0.29 | -0.8 | 0.34 | 0.3 | 0.33 |
| Cn1ncc(-c2nc(N[C@H]3CC[C@H](N)CC3)ncc2Cl)c1CC1CC1 | 0.41 | 12.7 | 9.79 | 9.59 | 2.41 | 2.45 | -3.6 |
| Cc1ccc2c(N)c(C(=O)NC3CCc4cc(N5CC6CCC(C5)N6)ccc4C3)sc2n1 (centres undefined) | 0.14 | -0.27 | 0.27 | -0.23 | 0.3 | -0.05 | -1.89 |
| OCC1OC(n2cnc3cc(Cl)c(Cl)cc32)C(O)C1O (centres undefined) | 0.32 |  | 1.91 | 0.18 | 0.27 | 0.42 | -1.91 |
| CCC(=O)O[C@@H](OP(=O)(CCCCc1ccccc1)CC(=O)N1C[C@H](C2CCCCC2)C[C@H]1C(=O)O)C(C)C (some centres undefined) | 0.01 | 0.46 | -0.25 | -0.61 | 0.22 | -1.22 | -3.14 |
| O=C(NCCN1CCC2(CC1)C(=O)NCN2c1cccc(F)c1)c1ccc2ccccc2c1 | -0.28 | 0.17 | 0.58 | -0.14 | 0.08 | 0.16 | 0.18 |
| Cc1nnc2n1-c1sc(CCC(=O)N3CCOCC3)cc1C(c1ccccc1Cl)=NC2 | 0.15 | 0.99 | 0.34 | -0.2 | 0.13 | 0.01 | 0.29 |
| COc1ccc(OC(=O)N(CC(=O)O)Cc2ccc(OCCc3nc(-c4ccccc4)oc3C)cc2)cc1 | 0.16 | -0.27 | 0.56 | -1.96 | 0.18 | -0.93 | -4.78 |
| CCOP(=O)(OCC)C(=Cc1cc(C(C)(C)C)c(O)c(C(C)(C)C)c1)P(=O)(OCC)OCC | -0.09 | 0.15 | 0.17 | -0.29 | 0.15 | -1.17 | -3.9 |
